# In PubChem BioAssay (NCI):
# Compounds without any hit were thinned out: in the full panel of roughly 83,000, 20% have a hit.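 Cells were grown in 96-well plates and exposed to the test compound at a single concentration for 48 hours; results are reported as percent growth, with values below 10 considered active.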 Unmarked numbers belong to inactive results. The source made the active and inactive calls.
# Tested on: HL-60(TB) leukemia
# Experiment: NCI-60 one-dose screen, 48 h (100 = growth as untreated, 0 = no growth, -100 = all killed)
# Settings: 10 µM unless noted
row,Compound,growth
1,Nc1c(Br)cc2c(c1Br)Cc1cc([N+](=O)[O-])ccc1-2,69.6%
2,C=C(C)[C@@H]1CC[C@]2(C(=O)N3CCN(C)CC3)CC[C@]3(C)[C@H](CC[C@@H]4[C@@]5(C)CC(CCCNC(C)=O)(CCCNC(C)=O)[C@H](OC(C)=O)C(C)(C)[C@@H]5CC[C@]43C)[C@@H]12,94%
3,O=C(O)c1ccc2cccnc2c1O,-20.5% (active)
4,N=c1c(S(=O)(=O)c2ccccc2)cc2c(=O)n3ccccc3nc2n1CC1CCCO1 (stereo not given),109%
5,O=C1/C(=C/c2ccc(-c3cccc(C(F)(F)F)c3)o2)SC(=S)N1CCc1ccc(O)cc1,35.7%
6,O=C(c1ccccc1)c1cccc(C(Br)Br)c1,87.6%
7,O=C(/C=C/c1ccccn1)c1ccccc1,1.48% (active)
8,COc1ccc(/C(C)=C(/c2ccc(OCCCN(C)C)cc2)c2ccc(OC(=O)c3ccccc3)cc2)cc1,62.8%
9,COc1ccc2c(c1)nc(N)c1c3cc(OC)c(OC)cc3cn21,23.1%
10,COc1ccc2c(c1)N(Cc1ccc(Cl)cc1)CCC2N1CCCC1=O (stereo not given),53.9%
11,O=C(COc1ccc(/C=C2\Oc3ccccc3C2=O)cc1)c1ccc(Cl)cc1,94.5%
12,CC(=O)OCC1OC(OC2=C(CC=C(C)C)C(=O)c3ccccc3C2=O)C(OC(C)=O)C(OC(C)=O)C1OC(C)=O (stereo not given),-36.7% (active)
13,C#CC(F)(F)[C@]1(O)CCC2C3CCC4=CC(=O)CCC4=C3[C@@H](c3ccc(N(C)C)cc3)C[C@@]21C (stereo not given in full),56%
14,COc1cc(C2=NN(C(C)=O)C(c3ccc(OC(C)=O)cc3OC(C)=O)O2)c(OC(C)=O)c2ccccc12 (stereo not given),-17.9% (active)
15,CCOC(=O)c1cc(C(=O)c2ccc(OC)c(OC)c2)n2c1ccc1ccccc12,99.8%
16,CCOC(=O)c1cc(C(=O)c2ccc(OC)c(OC)c2)n2c1ccc1ccc3cccnc3c12,3.73% (active)
17,N#CC1=C(N)Oc2c(c(N)nn2-c2ccccc2)C1c1ccc(Cl)cc1Cl (stereo not given),96.5%
18,CCC(=O)Nc1ccc(-c2nc(-c3cccc(OC)c3)c(-c3ccnc(Br)c3)[nH]2)cc1,49.5%
19,CCOc1ccc2c(c1)/C(=C\C=C\C1CC(C)C3CC(OCC)CCC3N1CC)CC(C)N2CC (stereo not given),-35.7% (active)
20,CCOC(=O)/C=C/c1c(C)[nH]c(=O)[nH]c1=O,75.3%

row,Compound,growth
1,COc1ccc(-c2c(-c3cc4c(c(OC)c3OC)OCO4)noc2N)cc1,16.8%
2,COc1ccc(/C(=C/c2cc(OC)c(OC)c(OC)c2)[N+](=O)[O-])cc1,-26.4% (active)
3,C=C(C)[C@@H]1CC[C@]2(N=C=O)CC[C@]3(C)[C@H](CC[C@@H]4[C@@]5(C)Cc6c([nH]c7ccccc67)C(C)(C)[C@@H]5CC[C@]43C)[C@@H]12,46.2%
4,C=C1C(=O)O[C@H]2[C@H]1CC/C(COC(=O)NCCc1cccc(OC)c1)=C\CC[C@@]1(C)O[C@@H]21,6.53% (active)
5,Cc1ccc(C2=NN(c3ccc(S(C)(=O)=O)cc3)C(=O)CC2)cc1,-12% (active)
6,COc1ccc(Nc2ncnc3c2sc2nc(C)cc(C)c23)cc1,97.9%
7,COc1cccc2c1C(=O)c1c(O)c3c(c(O)c1C2=O)C[C@](O)(C(=O)CO)C[C@H]3O[C@@H]1C[C@@H](NC(=O)CCCN(C)C2(c3ccc(F)cc3)CC3CCC2C3)[C@H](O)[C@@H](C)O1 (stereo not given in full),76%
8,N#Cc1ccc([N+](=O)[O-])o1,108%
9,CNC(=O)c1c(C)oc2cc(Oc3ncnc4cc(OC)c(OC)cc34)ccc12,117%
10,O[C@H]1CO[C@H]2[C@@H]1OC[C@@H]2Oc1ccc(Nc2ccnc(Nc3ccc(O[C@H]4CO[C@H]5[C@@H]4OC[C@@H]5O)c(Cl)c3)n2)cc1Cl,-7.8% (active)
11,COc1ccc(-c2nc(-c3nc4cc(C)c(C)cc4[nH]3)cc3c2[nH]c2ccccc23)cc1,-31.9% (active)
12,CCN(CC)CC(=O)Nc1ccc2ncnc(Nc3ccc(Oc4cccc(F)c4)c(Cl)c3)c2c1,16.2%
13,CCCCCOC(=O)c1ccccc1O,99.4%
14,Nc1ccc(-n2c(=O)oc3ccc(Cl)cc3c2=O)c(Cl)c1,-42.8% (active)
15,C1=Cc2ccccc2N(c2nnc(-c3ccccc3)o2)c2ccccc21,86.8%
16,CCCCCCCCCCCCCC[n+]1ccc(C(N)=O)cc1,-50.6% (active)
17,CCNC(=O)Oc1ccc(/C(=C(/C)Cc2ccc(OC)cc2)c2ccc(OCCN3CCCCCC3)cc2)cc1,38.1%
18,O=C1C(Cl)=C(N/N=c2/[nH][nH]/c(=N/NC3=C(Cl)C(=O)c4ccccc4C3=O)c3ccccc23)C(=O)c2ccccc21,39.5%
19,COc1ccc(CNc2ccc3nc(CCC4CCCCC4)[nH]c3c2)cc1,54.8%
20,O=C(Nc1ccc(-n2cc(-c3ccncc3)c(-c3ccc(O)c(Cl)c3)n2)cc1)c1ccc(Cl)c(C(F)(F)F)c1,10.9%
